From PubChem BioAssay
In the library only some 8% were active in any assay of this set; here they are far more common.
HCV inhibitor – inhibitors of hepatitis C virus infection; Huh7.5.1 HCVcc-Cre infection, luciferase reporter, 44 h; Potency, µM (top dose mostly 41.8 µM), for inactives: top-dose activity change, negative = inhibition, actives largely listed as inhibitors; 3.4% of 340,000 active; AID 651820; active means well fitted inhibition curve with a large enough effect; inconclusive means small, poorly fitted or top-dose-only effect, or another doubt; inactive means no such curve, though single readings can be large or run the other way; further: potency means the concentration at half of the fitted maximal effect; on the % scale 0 is the no-effect control and ±100 the full control effect
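HCVcc-Cre virus at an moi near 0.5 was added right after compound to cells cultured 4 h from seeding (1,000 cells/well). Luciferase activity was determined 44 h later, 15 min after substrate addition at RT.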
LASV entry inh – inhibitors of Lassa virus binding or cell entry; Lassa virus pseudotype entry inhibition, cell reporter; AID 540256; 1.2% of 300,000 active; Potency, µM (highest dose often 37.9 µM), inactives show at the highest dose activity change, negative = inhibition, hits mostly inhibitors; calls by dose curve; tested in HEK293 cells; further: potency means the concentration at half of the fitted maximal effect; on the % scale 0 is the no-effect control and ±100 the full control effect; nearly all actives have a fitted effect of over 50% in size
SARS PLP yeast – inhibitors of SARS-CoV papain-like protease in yeast | Potency, µM (highest dose often 32.9 µM), inactives show top-dose activity, positive = growth rescue, hits mostly activators | 0.19% of 330,000 active | AID 485353 | S. cerevisiae expressing SARS-CoV PLpro, growth rescue; calls by dose curve; further: potency means the concentration at half of the fitted maximal effect; 0% is about no effect; nearly all actives have a fitted effect of over 55% in size
FMDV inh – antivirals against foot and mouth disease virus | FMDV antiviral cell-based qHTS | Potency, µM (top dose mostly 57.9 µM), without a hit: at the highest dose activity change, negative = inhibition, usual class: inhibitors | 1.2% of 410,000 active; calls by dose curve; tested in HEK293T cells; further: read-out not given here; potency means the concentration at half of the fitted maximal effect; on the % scale 0 is the no-effect control and ±100 the full control effect; nearly all actives have a fitted effect of over 45% in size
Marburg entry inh – Marburg virus entry inhibition | Marburg virus pseudotyped entry inhibition, cell reporter | Potency, µM (highest dose often 37.8 µM), inactives show at the highest dose activity change, negative = inhibition, most hits filed as inhibitors | 1.8% of 300,000 active; calls by dose curve; tested in HEK293 cells; further: potency means the concentration at half of the fitted maximal effect; on the % scale 0 is the no-effect control and ±100 the full control effect
HCMV inh – blocks human cytomegalovirus replication; HFF cells, HCMV-luciferase reporter, 72 h; hits give low values; activity change, negative = inhibition, % at 57.5 µM; 4.5% of 410,000 active; in the data active means activity change below about -60%; inconclusive means no clear call, values can overlap the other calls; inactive means above about -39%; further: on the % scale 0 is the no-effect control and ±100 the full control effect
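Cell-based, HFFs, 1000 cells/well, 16 h 37C; cpds in DMSO + HCMV-luc, MOI 1 PFU/cell; 72 h 37C; OneGlo luminescence after 5 min RT; norm. to buffer vs Salinomycin 10uM.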
* hit, by the source's call; ? = inconclusive; . = no result shown; ! = not active in a repeat; [ ] = dose if it differs, or a comment.

SMILES	HCV inhibitor	LASV entry inh	SARS PLP yeast	FMDV inh	Marburg entry inh	HCMV inh
CCN(CC)S(=O)(=O)c1ccc(N2CCOCC2)c(NS(=O)(=O)c2cc(C(C)(C)C)ccc2C)c1	?	8.9µM*	-3%	-8%	?	-69*
Cc1ccccc1/C(N)=N/OC(=O)c1ccc(F)cc1	?	.	-3%	8%	.	-90*
CCOC(=O)c1ccc(NC(=O)CSc2nccn2C)cc1	0%	?	-5%	47%	-6%	52
COc1cc(/C=C/c2nc(-c3ccccc3O)n[nH]2)cc(OC)c1OC	11µM*	?	-17%	?	?	1
COc1ccc(NC(=S)NCCc2ccc(F)cc2)c(OC)c1	-14%	5%	9%	7%	27%[46.1 µM]	1
Cc1nnc(SCC(=O)Nc2ccc(S(=O)(=O)N3CCCCC3)cc2)s1	20%	16%	-1%	-7%	5%	-65*
CC1=C(C(=O)Nc2cccc(C(=O)NC3CCCC(C)C3C)c2)SCCO1 (stereo not drawn)	13µM*	.	-1%	-22%	.	0
O=S(=O)(c1cccs1)N1CCN(c2cccc(Cl)c2)CC1	17%	?	-4%	-8%	-17%	-5
CC(c1ccon1)N(C)Cc1cn(Cc2ccccc2)nc1-c1ccc2c(c1)OCO2 (stereo not drawn)	-4%	?	0%	-7%	?	-22
C=CC[C@@H]1C=CC(ON=C(C)CCC(=O)OC[C@H]2O[C@H](C#Cc3ccccc3)C=C[C@H]2Oc2ccc(C)cc2)[C@H](CO)O1 (stereo partly drawn)	.	.	.	.	29%[14.2 µM]	.
O=C(CSc1nc(=O)n(CCN2CCOCC2)c2c1CCC2)Nc1ccccc1	.	4%[46.1 µM]	.	-11%	.	-11
Cc1ccc(S(=O)(=O)C2(C(=O)Nc3nccs3)CC2)cc1	-5%	.	1%	-22%	.	-79*
COC(=O)C1=C(c2ccccc2OCc2ccccc2)C[C@@H]2CC[C@H]1N2C(=O)NCc1ccc([N+](=O)[O-])cc1	13µM*	.	-4%	-14%	.	15
Cc1ccc(-c2csc3nc(C)n(N)c(=O)c23)cc1	7%	.	-1%	6%	.	-86*
O=C(CSc1nc2ccccc2c(=O)n1-c1ccccc1F)Nc1ccc2c(c1)CCC2	?	?	8%	-9%	?	-67*
COc1ccc(C(=O)N2CCCC(Nc3ccc(F)cc3)C2)c(OC)c1 (stereo not drawn)	5%	14%	-8%	0%	?	1
CC(C)CC(=O)Nc1ccccc1N1CCCC1	1%	-2%	27%	-23%	4%	-78*
CCOC(=O)c1ncc2[nH]c3ccc(OCc4ccccc4)cc3c2c1COC	.	.	.	16µM*	.	.
Cc1cc(NC(=O)C2CCN(S(=O)(=O)c3ccc4[nH]c(=O)oc4c3)CC2)ccc1Br	.	?	.	?	.	-32
COc1ccc(-c2csc(NC3OC(=O)c4c3ccc(OC)c4OC)n2)cc1OC (stereo not drawn)	-77%	-11%	1%	?	?	-98*
COc1ccc(Cn2ccc3nc(C)c(C(=O)N4CCN(c5ccc(F)cc5)CC4)cc3c2=O)cc1	.	-18%[46.1 µM]	.	?	.	1
COc1cc(OC)c2c(C)c(CC(=O)N3CCCCC3)c(=O)oc2c1	.	-1%[46.1 µM]	.	26%	7%[46.1 µM]	-7
CCCCNC(=S)NNC(=O)CCn1nc(C)c(Br)c1C	17%	?	4%	12%	?	-106*
C=CCn1c(O)c(N=NC(=O)c2ccccc2NS(=O)(=O)c2cccs2)c2ccccc21	17%	13%	-19%	-3%	?	-95*
O=C(Nc1ccc(N2CCN(C(=O)c3ccco3)CC2)cc1)c1ccc(Br)cc1	-3%	.	11%	-7%	.	-21
SMILES	HCV inhibitor	LASV entry inh	SARS PLP yeast	FMDV inh	Marburg entry inh	HCMV inh
CCc1ccc(CNC(=O)C2CCCN(c3nnc(C)c4c(C)n(-c5ccc(OC)cc5)nc34)C2)cc1 (stereo not drawn)	.	?	.	-6%	.	-30
Cc1cc(F)ccc1Oc1cc(NN2CCCCC2)c([N+](=O)[O-])cc1[N+](=O)[O-]	8%	.	6%	-19%	.	-25
COc1cc2c(cc1O)-c1ccccc1CN(C)C2	.	.	.	-5%	.	.
CCC1CCCCN1CCCNC(=O)CSc1nc2nc(C)c(Cc3ccccc3Cl)c(C)n2n1 (stereo not drawn)	-25%	.	1%	5%	.	0
COc1ccc(NC(=O)c2ccc3c(c2)NC(=O)CS3)cc1	?	.	2%	31%	.	7
Cc1nnc(N2CCCC(C(=O)NCc3ccc(OC(C)C)cc3)C2)c2nn(-c3ccccc3)c(C)c12 (stereo not drawn)	?	.	0%	-25%	.	-66*
CC(=O)C1(C)CCC2C3C=C(C)C4=CC(=O)CCC4(C)C3CCC21C (stereo not drawn)	?	?	.	-8%	11µM*	-14
O=C(Nc1ccc(-c2cc(C(F)(F)F)nn2-c2ccccc2)cc1)c1cccc(F)c1	.	?	.	-11%	?	-95*
CCCCNC(=O)c1ccc2c(=O)n(-c3ccccc3)c(=O)[nH]c2c1	.	9%[46.1 µM]	.	4%	10%[46.1 µM]	-3
Cc1ccc(NC(=O)CSc2nc3ccc(NC(=O)CCc4ccccc4)cc3s2)cc1	.	1%[46.1 µM]	.	-13%	-3%[46.1 µM]	3
CC(C)CCC(CCN1CCOCC1)c1ccc2c(c1)OCO2 (stereo not drawn)	?	-22%	3%	-26%	12µM*	-20
Cc1nn(C(=O)CCCC(=O)NCc2ccccc2)c2ccccc12	22µM*	.	-2%	-1%	.	-22
CCC(=O)c1cc2c(cc1NC(=O)C(C)C)OCCO2	6.3µM*	12%	6%	-10%	0%	-24
c1cncc(-c2nc(NCc3cccs3)c3ccccc3n2)c1	-30%	-7%	-1%	?	-27%[46.1 µM]	?
Cc1ccc(C(=O)C(C)Sc2nnc(N)s2)cc1 (stereo not drawn)	7%	10%	-2%	-2%	29%	5
Cc1ccc(S(=O)(=O)c2ncccc2[N+](=O)[O-])cc1	?	.	-9%	20µM*	.	-101*
CC(C)C[C@H]1CN([C@@H](Cc2ccc(O)cc2)CN2CCC[C@@H]2CN2C(=S)NC[C@@H]2Cc2ccccc2)C(=S)N1CC1CCCCCC1	.	.	.	-11%	.	-34
N#Cc1ccc(-c2ccc(C3Nc4ccccc4C(=O)N3O)o2)cc1 (stereo not drawn)	.	.	2%	-17%	.	12
CCOC(=O)N1CCN(C(=O)c2cn(CC)c3ccc(S(=O)(=O)N4CCOCC4)cc3c2=O)CC1	22%	.	29%	0%	.	-2
Cc1nc2nc(C)c(NS(=O)(=O)c3ccc(C4CCCCC4)cc3)c(=O)n2[nH]1	-9%	?	3%	-15%	-2%[46.1 µM]	-37
O=C(C[C@H]1CC[C@H]2[C@@H](COC[C@@H](O)CN2C(=O)c2cnccn2)O1)NCc1ccc(Oc2ccccc2)cc1	.	.	.	-14%	.	-68*
CCOc1ccccc1NC(=O)Nc1ccc(CC#N)cc1	?	.	-2%	-4%	.	-18
Cc1c(-c2ccccn2)c(=O)[nH]n1-c1ccc(F)cc1	6%	-27%[46.1 µM]	0%	-34%	8.9µM*	14
CC(c1ccon1)N(C)C(=O)c1cnn(-c2ncc3c(n2)-c2ccccc2CC3)c1C1CC1 (stereo not drawn)	.	.	.	25%	.	.
